Inconclusive results are not listed. Values without a mark were called inactive. Activity calls are given as the source filed them. Calls follow the shape of the dose curve; as a rule, active = well fitted curve in the direction sought with a large enough effect; inconclusive = small, poorly fitted or top-dose-only effect, or another doubt; inactive = no such curve, though single readings can be large; an effect the other way counts as inactive or inconclusive.
Columns and labels:
[1] = Viability qHTS for spleen associated tyrosine kinase inhibitor (SYKi) naive MV4-11 cells (AID 1963823); details: MV4-11 AML viability, CellTiter-Glo luminescence, 72 h; series mostly up to 45 µM; also: nearly all actives have a fitted effect of over 40% in size
Procedure, shortened: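 SYKi-naive MV4-11 AML cells, 500 per well, were exposed to library compounds for 72 hr at 37 C, 5% CO2. Viability was then read by CellTiter-Glo luminescence after 10 min at room temperature.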

[2] = Cellular viability qHTS for adrenocortical cancer (ACC) cell line SW-13 (AID 1963989); details: SW-13 ACC cells viability, CellTiter-Glo, 48 h; activity (max response): stronger effect = lower value; also: nearly all actives have a fitted effect of over 65% in size;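 as to activity (max response): cells grown in serum-free medium with ITS supplement; % is scaled to controls: 0 for no effect and ±100 for the full control effect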
Procedure, shortened: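 48 h treatment, SW-13 in ITS/DMEM serum-free; doses up to 46 uM; readout CellTiter-Glo luminescence; curve fit four-parameter logistic.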

[3] = Cellular viability qHTS for adrenocortical cancer (ACC) cell line NCI-H295R (AID 1963990); details: CellTiter-Glo ATP luminescence, 48 h; series mostly up to 46.1 µM; also: nearly all actives have a fitted effect of over 60% in size
Procedure, shortened: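 Compound titrations (up to 46 uM final) are applied to NCI-H295R cultures for 48 h at 37C. Viable cell number is estimated by CellTiter-Glo signal, normalised to DMSO and doxorubicin controls.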
Potency is read from the fitted curve at half-maximal effect.

SMILES	Potency [1]	activity (max response) [2] [%]	Potency [3]	Potency [2]
CC(C)(C)NC[C@H](O)COc1cccc2c1CCCC2=O	11.9 µM (active)	-13.3	–	–
Nc1ccc(N)c([N+](=O)[O-])c1	24.3 µM (active)	-20.8	–	–
Cc1ccc(/C=N/n2c(-c3ccccc3)csc2=S)cc1	inactive	8.75	inactive	–
O=C(C[C@@H]1C/C=C\CCC(=O)O[C@H](c2ccccc2)CNC1=O)NCc1ccc(Cl)cc1	4.68 µM (active)	11.5	inactive	–
C[C@@H]1[C@H](O)[C@@H](C)/C=C/C=C/C=C/C=C/C=C/C=C/C=C/[C@H](O[C@@H]2O[C@H](C)[C@@H](O)[C@H](N)[C@@H]2O)C[C@@H]2O[C@](O)(C[C@@H](O)C[C@@H](O)[C@H](O)CC[C@@H](O)C[C@@H](O)CC(=O)O[C@H]1C)C[C@H](O)[C@H]2C(=O)O	inactive	-9.6	inactive	–
C=CC(=O)N1CCC[C@H](n2c(=O)n(-c3ccc(Oc4ccccc4)cc3)c3c(N)ncnc32)C1	1.05 µM (active)	–	8.91 µM (active)	3.98 µM (active)
C=C1/C(=C\C=C2/CCC[C@]3(C)[C@@H]([C@H](C)CCCC(C)(C)O)CC[C@@H]23)C[C@@H](O)C[C@@H]1O	0.0186 µM (active)	–	25.1 µM (active)	28.2 µM (active)
Cc1cc2nc3c(=O)[nH]c(=O)nc-3n(C[C@H](O)[C@H](O)[C@H](O)CO)c2cc1C	inactive	8.72	–	–
Cn1ncc(NC(=O)c2nc(-c3c(F)cccc3F)sc2N)c1N1CC[C@@H](N)[C@H](F)CC1	0.235 µM (active)	–	–	25.1 µM (active)
O=S(=O)(O)c1ccc2cc(N=Nc3cc(S(=O)(=O)O)c4cccnc4c3O)ccc2c1	inactive	-15.7	–	–
O=C1c2cccc(O)c2C(=O)c2c(O)cccc21	inactive	1.51	inactive	–
CCO[C@@H]1OC(=O)C[C@@H]1NC(=O)[C@@H]1CCCN1C(=O)[C@@H](NC(=O)c1ccc(N)c(Cl)c1)C(C)(C)C	inactive	-11.3	inactive	–
CC(C)(C)C(=O)OCOC(=O)[C@@H]1N2C(=O)[C@@H](NC(=O)[C@H](N)c3ccccc3)[C@H]2SC1(C)C	inactive	8.43	inactive	–
Cc1nnc(C(C)C)n1C1CC2CCC(C1)N2CCC(NC(=O)C1CCC(F)(F)CC1)c1ccccc1 (centres undefined)	inactive	-4.92	inactive	–
COc1cccc2c1c(O)c(C(=O)N(C)c1ccc(C(F)(F)F)cc1)c(=O)n2C	inactive	-27.3	–	–
CCNCCc1ccc(CN(CC)c2cc(OC)ccc2[C@@H]2CCc3cc(O)ccc3C2)cc1	2.35 µM (active)	–	3.98 µM (active)	6.31 µM (active)
CN1C(CSCC(F)(F)F)Nc2cc(Cl)c(S(N)(=O)=O)cc2S1(=O)=O (centres undefined)	inactive	-6.86	inactive	–
Cc1cccc(-c2[nH]c(CNc3ccccc3F)nc2-c2ccc3ncnn3c2)n1	13 µM (active)	-16.8	–	–
O=C(O)Cc1ccccc1Oc1ccc(Cl)cc1Cl	inactive	4.63	inactive	–
C1CCN2C[C@@H]3C[C@@H](CN4CCCC[C@@H]34)[C@H]2C1	inactive	-0.968	inactive	–
CCN(CC)CCCC[C@H](NC(=O)[C@H](CC(C)C)NC(=O)[C@H](C)NC(=O)[C@H](Cc1ccccc1)NC(=O)c1ccc(C(C)(C)C)cc1)C(=O)N[C@@H](CO)C(=O)OC	inactive	-29.2	inactive	–
Cc1cc(CCCOc2c(C)cc(-c3noc(C(F)(F)F)n3)cc2C)on1	inactive	-14.2	inactive	–
C[C@]12CC[C@@H]3c4ccc(O)cc4C[C@@H](CCCCCCCCCS(=O)CCCC(F)(F)C(F)(F)F)[C@H]3[C@@H]1CC[C@@H]2O (some centres undefined)	inactive	-10.5	inactive	–
CCN(CC)CC(=O)OCC(=O)[C@@]1(O)CC[C@H]2[C@@H]3CCC4=CC(=O)CC[C@]4(C)[C@H]3[C@@H](O)C[C@@]21C	inactive	11.9	inactive	–
Clc1ccc2c(c1)Nc1ccccc1S2	inactive	-11.9	–	–
CC(C)(C)C(=O)N1N=CC[C@H]1c1ccccc1	2.35 µM (active)	3.19	–	–

From PubChem BioAssay (NCATS)
